Sampled rows, rich in hits. Any-hit rate of the full collection: about 1.1%.
AI-2 QS modul: modulators of Vibrio harveyi AI-2 quorum sensing system. Vibrio harveyi JMH597 AI-2 luminescence/OD600 ratio, 9 h; hits give low values; strain lacks LuxN and CqsS sensors; 0 = neutral-control median. activity change, % at 7.5 µM. 300,000 tested, 0.4% active; in the data active = activity change below about -75%, passing the limit was not always enough;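 note: luminescence divided by OD600 gain over 9 h not by final OD600 alone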
NTR1 ag: NTR1 (human) agonism. P30989. NTR1-U2OS beta-arrestin-GFP spot imaging, agonist mode. activation, % at 20 µM. 330,000 tested, 0.17% active. AID 493036;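 active = activation at or above 40% of the spot to cytoplasm intensity ratio, with at least 20 cells analyzed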;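 note: 0% = DMSO without peptide and 100% = 100 nM NTR1 peptide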
DSG3 Ab inh: inhibitors of pemphigus antibody binding to human desmoglein-3 | AID 588358 | 310,000 tested, 0.48% active | DSG3-coupled beads, scFv-anti-DSG3-GFP binding, flow cytometry; hits give low values | binding (percent of control), % at 10 µM;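 active = binding more than 3 SD below its plate's average and above zero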;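 note: hits lower antibody fragment binding to DSG3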
VLA-4 inh: inhibition in a human VLA-4 binding assay | VLA-4 expressing cells, ligand binding flow cytometry | inhibition, % (about 7 µM as worked out from the volumes in the protocol) | 330,000 tested, 0.2% active; in the data active = inhibition above about 50%
* hit, by the source's call; i = inactive; ? = inconclusive; nt = no result given.

SMILES	AI-2 QS modul	NTR1 ag	DSG3 Ab inh	VLA-4 inh
Cc1[nH]n(-c2ccccc2)c(=O)c1N=Nc1cccc(S(=O)(=O)N2CCOCC2)c1	3	0	64*	7
Cc1ccc2c(c1)[C@H]1[C@H](CO2)[C@H](c2ccccc2)[C@]2(C)C(=O)NCC(=O)N12	nt	0	102	16
O=C(COC(=O)c1cc(S(=O)(=O)N2CCOCC2)c(Cl)cc1Cl)NCc1ccco1	nt	5	87	1
O=C(NCc1ccncc1)/C(=N/O)c1ccccc1	21	0	75*	4
O=C(Cn1ncc2c([nH]c3ccccc32)c1=O)N1CCCCC1	20	0	106	14
O=C(NCc1ccccc1F)C1CCCN(C(=O)Nc2ccccc2)C1 (stereo unspecified)	4	0	108	10
CCOc1ccc(NC(=O)CN(C)C(=O)c2ccccc2CCc2ccccc2)cc1OCC	22	10	107	-1
Cc1ccc(C2=NNC(=O)C(c3ccc(Cl)cc3)C2)cc1 (stereo unspecified)	-84*	2	101	1
CCN(CC)S(=O)(=O)c1cccc(NC(=O)COC(=O)c2[nH]c(C)c(C(C)=O)c2C)c1	nt	nt	98	nt
CCOC(=O)c1ccc(NC(=O)Cn2nc(C)c3ccccc3c2=O)cc1	-97*	-1	106	2
COCCN(C(=O)CSc1nnc(-c2ccccc2F)o1)c1c(N)n(Cc2ccccc2)c(=O)[nH]c1=O	nt	nt	98	nt
NS(=O)(=O)c1cccc(NC(=O)COC(=O)c2cc(Cl)ccc2[N+](=O)[O-])c1	-79*	1	101	-1
CC(=O)NC(c1ccc(Cl)cc1Cl)c1ccc2cccnc2c1O (stereo unspecified)	-84*	2	100	8
CCNC(=O)CP(=O)(c1ccccc1)c1ccccc1	-5	0	73*	-7
COc1cccc(-c2nc(NCc3ccccc3)c3ccccc3n2)c1O	-1	17	98	-12
Cc1ccc(S(=O)(=O)NCc2ccc3c(c2)cc(C)n3C)cc1	26	-4	71*	12
C[C@@H](NC(=O)/C(C#N)=C/c1ccc(O)c(O)c1)c1ccccc1	nt	0	102	-4
Nc1nc(N)nc(-c2ccccc2)n1	15	-3	107	-3
C=CCn1c(SCC(=O)Nc2ccccc2F)nnc1C(C)NC(=O)c1ccccc1F (stereo unspecified)	25	0	105	3
Cc1cccc(N2CCN(C(=O)C3CCN(S(=O)(=O)c4c(C)noc4C)CC3)CC2C)c1 (stereo unspecified)	14	1	46*	-12
CCCc1ccc(S(=O)(=O)N2CCN(C(C)C(=O)NCc3ccc(OC)cc3)CC2)cc1 (stereo unspecified)	nt	4	100	1
COc1ccc(-c2nnc(SCC(=O)Nc3ccc(C(=O)O)cc3)n2-c2ccc(Cl)cc2)cc1	2	0	108	21
Clc1ccc(CSc2ccc(-c3ccco3)nn2)cc1	-35	0	108	3
Cn1nc2c3cc(F)ccc3n(Cc3ccc(F)cc3)cc-2c1=O	18	-1	98	5
CCOC(=O)c1ccc(NC(=O)Cn2ncc(Cl)c(Cl)c2=O)cc1	-96*	1	97	11
SMILES	AI-2 QS modul	NTR1 ag	DSG3 Ab inh	VLA-4 inh
Cc1ccc(-c2ccc(=O)[nH]n2)cc1	12	0	96	1
N=C1C(c2nc3ccccc3s2)=C(O)CN1NC(=O)c1ccco1	34	-2	76*	4
NS(=O)(=O)c1ccc(NC(=O)COC(=O)Cc2c[nH]c3ccccc23)cc1	nt	5	115	2
Cc1ccc(S(=O)(=O)N2C[C@H]3C(=O)C[C@@H](c4cccc(Cl)c4)N(S(=O)(=O)c4ccc(C)cc4)[C@H]3C[C@H]2c2ccc(Cl)cc2)cc1	nt	nt	97	nt
CCN(CC(=O)Nc1ccc(NC(C)=O)cc1)C(=O)c1ccc(Sc2nncn2C)c([N+](=O)[O-])c1	nt	nt	102	nt
Clc1ccc(CSc2ccc(-c3ccccn3)nn2)cc1	12	2	13*	10
CC(=O)NC(CCS(C)(=O)=O)C(=O)Nc1nc(C)cs1 (stereo unspecified)	0	0	81*	1
COc1ccc([C@H]2C[C@H](n3cc(-c4ccc(F)cc4)nn3)[C@@H](O)CN2C(=O)C2CCCCC2)cc1	nt	nt	109	nt
O=[N+]([O-])CC(c1ccccc1)c1c[nH]c2ccccc12 (stereo unspecified)	2	4	105	-5
CCOc1ccc(N(CC(=O)Nc2ccc(OC)cc2OC)S(=O)(=O)c2c(C)[nH]c(=O)[nH]c2=O)cc1	30	0	97	-8
COc1cc(/C=C/C=C2/CC/C(=C/C=C/c3ccc(O)c(OC)c3)C2=O)ccc1O	nt	nt	36*	nt
O=C1CC(C(=O)Nc2ccc(F)cc2)n2cnnc2N1 (stereo unspecified)	21	-1	2.4*	8
CCOC(=O)N/N=C/c1cn(Cc2ccc(Cl)cc2)c2ccccc12	17	5	-28*	5
N#CCC(C(=O)c1cccnc1)c1ccccc1 (stereo unspecified)	nt	nt	98	nt
Cc1ccc(-c2c(C(=O)O)c(C(=O)O)c3n2CCC3)cc1	13	2	104	-3
N/C(=N\OC(=O)CCc1ccccc1)c1ccc(Br)cc1	-24	2	93	4
COc1ccc(-c2csc3ncnc(N4CCN(S(=O)(=O)c5ccc(C)cc5)CC4)c23)cc1	17	5	69*	-2
COc1ccc(C2=NOC(C(=O)Nc3ccc(C(C)=O)cc3)C2)cc1OC (stereo unspecified)	30	1	104	9
CCC(C)NC(=O)Cn1c(COc2ccc(Cl)cc2Cl)nc2ccccc21 (stereo unspecified)	17	-1	-1.1*	-8
CCCCCc1ccc(-c2ccc(=O)[nH]n2)cc1	-77*	2	104	-25
O=C(NNC(=S)NC(=O)c1cccnc1)c1ccc(Cl)cc1	-93*	0	nt	19
O=C(O)c1ccc(C(=O)Nc2ccc(F)cc2)cc1	nt	-2	101	45
CCCCCCCCCC[N+](C)(C)CC/C=C1/c2ccccc2Sc2ccc(Cl)cc21	?	29	104	8
CC(C)C[C@H](NC(=O)c1nc[nH]c1C(=O)NC(c1ccccc1)c1ccccc1)C(=O)OC(C)(C)C	25	22	98	nt
O=C(CCN1CCN(c2ccccc2)CC1)N/N=C/c1ccc(O)c(O)c1O	49	nt	80*	nt
SMILES	AI-2 QS modul	NTR1 ag	DSG3 Ab inh	VLA-4 inh
O=C(Oc1c(Cl)cc(Cl)c2cccnc12)c1ccco1	-88*	6	116	-1
CCN(C(=O)Cn1cnc2c1c(=O)n(C)c(=O)n2C)C1CCCCC1	nt	0	nt	1
COCCCNC(=O)c1c(N)n(/N=C/c2cccs2)c2nc3ccccc3nc12	0	7	79*	4
CCOc1ccc2nc(-c3ccccc3)nc(SCC(=O)OC)c2c1	30	3	96	5
CCn1c(=O)n(CC)c2cc(N3CCCC3)c(NC(=O)c3cccc(Cl)c3)cc21	-4	7	100	5
Cc1sc(NC(=O)CSc2nnc3scc(-c4ccccc4)n23)c(C#N)c1C	7	6	84*	8
COc1ccc(N2CC(C(=O)Nc3nnc(SCC(=O)Nc4ccc(NC(C)=O)cc4)s3)CC2=O)cc1 (stereo unspecified)	nt	nt	85*	nt
CNc1nc(-c2ccc(S(=O)(=O)N3CCCCC3)cc2)cs1	nt	2	82*	0
COc1ccc(-c2cn3c(C)c(C(=O)Nc4ccncc4)sc3n2)cc1	18	5	98	-6
Cc1cc(C)c(C)c(S(=O)(=O)N2CCN(CC(=O)Nc3ccc([N+](=O)[O-])cc3)CC2)c1C	6	2	60*	-4
COc1cc(C(=O)NCc2nnc(SCC(=O)Nc3nc4ccccc4s3)o2)cc(OC)c1OC	21	-1	106	18

High-throughput results deposited in PubChem by several laboratories.
